Results reported in PubChem BioAssay (Tox21).
Values joined by “and” are separate entries in the source; they are usually repeats but may differ in a detail not shown here. Equal entries are not always repeated. Inconclusive results are not listed. Active and inactive are the calls of the source. Unless noted, the call rests on the fitted dose curve.

Columns and labels:
[1] = Nuclear factor erythroid 2-related factor 2/antioxidant responsive element (Nrf2/ARE) small molecule agonists: qHTS cell viability counter screen in human keratinocytes (AID 1919968; active means well fitted curve in the direction sought with a large enough effect in the repeat runs; an effect the other way counts as inactive or inconclusive; further: nearly all actives have a fitted effect of over 55% in size)
Method in brief: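 Cytotoxicity was multiplexed with the Nrf2/ARE luciferase assay in the same wells. Stably transfected HaCaT keratinocytes were treated with test compounds for 23 h at 37 C. Cell viability was then measured by CellTiter-Fluor fluorescence.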

[2] = biological target: Gonadotropin-releasing hormone receptor (Homo sapiens) (UniProt P30968); assay: Human gonadotropin-releasing hormone receptor (GnRHR) small molecule agonists, calcium flux assay in GnRHR-HEK293 cells (AID 1920063); further: nearly all actives have a fitted effect of over 35% in size
Gonadotropin-releasing hormone receptor (Homo sapiens), sequence (P30968 whole entry, looked up): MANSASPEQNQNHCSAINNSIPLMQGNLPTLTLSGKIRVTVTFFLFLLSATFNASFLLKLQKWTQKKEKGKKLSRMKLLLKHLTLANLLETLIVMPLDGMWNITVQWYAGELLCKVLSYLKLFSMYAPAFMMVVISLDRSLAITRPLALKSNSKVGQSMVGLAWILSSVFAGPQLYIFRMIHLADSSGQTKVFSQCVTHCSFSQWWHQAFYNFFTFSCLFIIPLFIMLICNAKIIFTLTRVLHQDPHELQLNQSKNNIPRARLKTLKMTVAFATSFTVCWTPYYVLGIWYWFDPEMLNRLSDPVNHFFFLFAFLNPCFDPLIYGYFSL
Method in brief: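 Agonist activity was measured as intracellular calcium flux in HEK293 cells engineered to stably express human GnRHR. After dye loading for 1 hour at 37 C, compounds in DMSO were added and fluorescence was followed for 3 minutes.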

[3] = biological target: KiSS-1 receptor (Homo sapiens) (UniProt Q969F8); assay: Human kisspeptin (KISS1R) small molecule agonists, calcium flux assay in KISS1R-HEK293 cells (AID 1920064; active means well fitted curve in the direction sought with a large enough effect in the repeat runs; an effect the other way counts as inactive or inconclusive)
KiSS-1 receptor (Homo sapiens), sequence (Q969F8 whole entry, looked up): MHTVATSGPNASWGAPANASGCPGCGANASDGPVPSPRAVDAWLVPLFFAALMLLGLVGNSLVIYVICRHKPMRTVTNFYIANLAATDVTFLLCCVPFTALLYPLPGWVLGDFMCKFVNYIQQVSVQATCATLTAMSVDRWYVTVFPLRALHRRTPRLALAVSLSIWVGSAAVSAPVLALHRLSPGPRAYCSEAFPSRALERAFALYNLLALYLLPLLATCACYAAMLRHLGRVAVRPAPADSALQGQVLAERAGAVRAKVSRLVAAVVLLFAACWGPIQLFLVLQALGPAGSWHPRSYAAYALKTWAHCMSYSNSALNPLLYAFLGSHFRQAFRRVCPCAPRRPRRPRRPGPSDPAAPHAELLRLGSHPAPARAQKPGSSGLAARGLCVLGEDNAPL
Method in brief: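 Agonist activity is monitored as intracellular calcium rise in engineered HEK293 cells carrying human KISS1R. Cells are dye-loaded for 1 h at 37 C before compound addition, and fluorescence is recorded for 3 min.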

[4] = G protein-coupled receptor (GPCR) small molecule agonists, calcium flux assay: HEK293 wild type cell line counter screen (AID 1920065)
Method in brief: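 Seed cells, incubate 18 h (37 C, 5% CO2); add calcium dye, 1 h at 37 C; pin-transfer compounds, ATP control or DMSO; read fluorescence 480/540 nm each second for 3 min.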

[5] = p53 small molecule agonists, cell-based qHTS assay with human liver microsomes (AID 1963577);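 further: p53 response element beta-lactamase reporter cells with liver microsomes plus NADPH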
Method in brief: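 HLM-supplemented p53RE-bla reporter assay: 16 h compound exposure at 37 C, microsomes and NADPH each 0.5 mg/mL final, read by fluorescence intensity.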

[6] = p53 small molecule agonists, cell-based qHTS assay with rat liver microsomes (AID 1963578)
Method in brief: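 Quantitative HTS of the Tox21 10K library: p53RE-bla cells, rat liver microsomes plus NADPH at 0.5 mg/mL final each, 16 h at 37 C, beta-lactamase fluorescence detection.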

[7] = p53 small molecule agonists, cell-based qHTS assay with human liver microsomes: qHTS cell viability counter screen (AID 1963579); further: nearly all actives have a fitted effect of over 45% in size
Method in brief: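 Viability of p53RE-bla cells is measured as CellTiter-Glo luminescence following a 16 h, 37 C incubation with compound, liver microsomes from human donors and NADPH.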

[8] = p53 small molecule agonists, cell-based qHTS assay: qHTS cell viability counter screen (AID 1963581); further: nearly all actives have a fitted effect of over 45% in size
Method in brief: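 Viability was counter-screened in parallel with the p53 agonist reporter by measuring intracellular ATP luminescence in the same HCT-116 p53RE-bla wells after 16 h compound treatment at 37 C.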

[9] = p53 small molecule agonists, cell-based qHTS assay (AID 1963582; active means well fitted activation curve with a large enough effect in the signal ratio in the repeat runs, not every such curve was filed as active; the % refers to the signal ratio)
Method in brief: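 Cells carrying a p53-responsive bla reporter are treated with test compounds for 16 h at 37 C; beta-lactamase activity is then detected with LiveBLAzer B/G FRET substrate after 2 h at room temperature.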

[10] = biological target: 5-hydroxytryptamine receptor 2A (Homo sapiens) (UniProt P28223); assay: 5-hydroxytryptamine receptor 2A (HTR2A) small molecule antagonists, cell-based qHTS assay (AID 1963586); further: nearly all actives have a fitted effect of over 45% in size
5-hydroxytryptamine receptor 2A (Homo sapiens), sequence (P28223 whole entry, looked up): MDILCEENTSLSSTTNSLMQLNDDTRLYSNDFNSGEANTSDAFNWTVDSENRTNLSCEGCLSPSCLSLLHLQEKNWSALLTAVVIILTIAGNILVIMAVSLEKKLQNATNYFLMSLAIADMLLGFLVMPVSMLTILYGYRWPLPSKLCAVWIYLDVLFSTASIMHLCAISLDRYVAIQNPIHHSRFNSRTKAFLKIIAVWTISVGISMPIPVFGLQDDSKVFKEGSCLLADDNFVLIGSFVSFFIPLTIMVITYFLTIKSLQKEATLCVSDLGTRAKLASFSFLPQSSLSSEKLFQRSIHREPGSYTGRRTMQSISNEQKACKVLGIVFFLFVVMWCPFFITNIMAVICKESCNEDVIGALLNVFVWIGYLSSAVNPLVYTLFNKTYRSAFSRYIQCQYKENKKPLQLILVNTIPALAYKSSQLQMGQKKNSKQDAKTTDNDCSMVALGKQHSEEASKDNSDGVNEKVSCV
Method in brief: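 CHO cells stably expressing human HTR2A were plated for 18 h at 37 C, then loaded with calcium dye for 1 h. Compounds were preincubated 5 min at room temperature before DOI (4 nM solution) was added. Kinetic fluorescence was read for 3 min.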

[11] = biological target: Muscarinic acetylcholine receptor M1 (Homo sapiens) (UniProt P11229); assay: Cholinergic receptor muscarinic 1 (CHRM1) small molecule antagonists, cell-based qHTS assay (AID 1963588); further: nearly all actives have a fitted effect of over 40% in size
Muscarinic acetylcholine receptor M1 (Homo sapiens), sequence (P11229 whole entry, looked up): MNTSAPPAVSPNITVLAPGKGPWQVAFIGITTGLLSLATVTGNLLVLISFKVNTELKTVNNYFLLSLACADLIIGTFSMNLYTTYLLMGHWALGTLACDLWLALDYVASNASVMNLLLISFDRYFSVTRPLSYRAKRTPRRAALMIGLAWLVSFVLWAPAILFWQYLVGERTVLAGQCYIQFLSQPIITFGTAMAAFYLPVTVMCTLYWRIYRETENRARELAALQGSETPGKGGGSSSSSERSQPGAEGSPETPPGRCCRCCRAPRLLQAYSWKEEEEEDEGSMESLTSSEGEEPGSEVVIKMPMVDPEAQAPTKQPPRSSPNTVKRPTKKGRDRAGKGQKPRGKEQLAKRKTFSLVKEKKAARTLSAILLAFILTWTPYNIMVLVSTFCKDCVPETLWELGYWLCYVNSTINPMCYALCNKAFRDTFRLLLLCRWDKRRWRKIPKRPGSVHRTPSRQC
Method in brief: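 Compounds were tested at 15 concentrations in three independent runs. Dye-loaded CHRM1-CHO cells were exposed 5 min at room temperature before stimulation by acetylcholine added at 50nM. Intracellular calcium was read kinetically on FDSS for 3 min.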

[12] = biological target: Muscarinic acetylcholine receptor M1 (Homo sapiens) (UniProt P11229); assay: Cholinergic receptor muscarinic 1 (CHRM1) small molecule agonists, cell-based qHTS assay (AID 1963589); further: nearly all actives have a fitted effect of over 35% in size
Method in brief: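 Cells were plated and incubated 18 h at 37 C/5% CO2, loaded with calcium dye for 1 h at 37 C, then treated with compounds in DMSO. Fluorescence was recorded kinetically at 1 sec intervals.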

[13] = cAMP Responsive Elements (CRE) small molecule agonists, cell-based qHTS assay (AID 1963590)
Method in brief: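 Cells carrying a CRE-driven beta-lactamase reporter (HEK 293T) are seeded, incubated overnight (18 h), and treated with test compounds for 3 h at 37 C; reporter activity is then detected with a FRET substrate after 2 h at room temperature.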

[14] = cAMP Responsive Elements (CRE) small molecule antagonists, cell-based qHTS assay (AID 1963591; active means well fitted inhibition curve with a large enough effect in the signal ratio in the repeat runs, not every such curve was filed as active; the % refers to the signal ratio)
Method in brief: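 Cells (CRE-bla HEK 293T, DMEM with 10% dialyzed FBS and 25 mM HEPES) are seeded and incubated 18 h. Compounds are added with NKH477 agonist at 0.25 uM final for 3 h, then FRET substrate for 2 h.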

[15] = biological target: Beta-2 adrenergic receptor (Homo sapiens) (UniProt P07550); assay: Adrenergic beta2 receptor (ADRB2) small molecule antagonists, cell-based qHTS assay (AID 1963592); further: series mostly up to about 92 µM; nearly all actives have a fitted effect of over 50% in size
Beta-2 adrenergic receptor (Homo sapiens), sequence (P07550 whole entry, looked up): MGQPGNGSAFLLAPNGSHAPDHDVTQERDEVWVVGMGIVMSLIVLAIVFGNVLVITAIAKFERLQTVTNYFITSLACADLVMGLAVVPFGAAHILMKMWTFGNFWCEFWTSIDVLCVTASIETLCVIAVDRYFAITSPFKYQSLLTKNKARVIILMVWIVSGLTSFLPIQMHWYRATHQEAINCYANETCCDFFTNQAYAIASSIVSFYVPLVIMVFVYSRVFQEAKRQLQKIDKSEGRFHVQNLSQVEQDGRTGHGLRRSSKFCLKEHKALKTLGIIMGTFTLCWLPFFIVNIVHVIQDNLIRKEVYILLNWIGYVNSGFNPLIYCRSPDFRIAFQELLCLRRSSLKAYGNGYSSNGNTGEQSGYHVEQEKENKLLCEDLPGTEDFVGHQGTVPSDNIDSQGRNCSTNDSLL
Method in brief: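 Assay format: CHO-ADRB2 cells, 18-20hr seeding at 37C/5% CO2, then compound plus 1nM isoproterenol agonist mix for 0.5hr RT. Homogeneous time-resolved fluorescence cAMP detection after 1hr, expressed as 665/615 nm ratio.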

[16] = biological target: D(2) dopamine receptor (Homo sapiens) (UniProt P14416); assay: Dopamine D2 receptor (DRD2) small molecule agonists, cell-based qHTS assay (AID 1963594); further: nearly all actives have a fitted effect of over 35% in size; further: potency means the concentration at half of the fitted maximal effect
D(2) dopamine receptor (Homo sapiens), sequence (P14416 whole entry, looked up): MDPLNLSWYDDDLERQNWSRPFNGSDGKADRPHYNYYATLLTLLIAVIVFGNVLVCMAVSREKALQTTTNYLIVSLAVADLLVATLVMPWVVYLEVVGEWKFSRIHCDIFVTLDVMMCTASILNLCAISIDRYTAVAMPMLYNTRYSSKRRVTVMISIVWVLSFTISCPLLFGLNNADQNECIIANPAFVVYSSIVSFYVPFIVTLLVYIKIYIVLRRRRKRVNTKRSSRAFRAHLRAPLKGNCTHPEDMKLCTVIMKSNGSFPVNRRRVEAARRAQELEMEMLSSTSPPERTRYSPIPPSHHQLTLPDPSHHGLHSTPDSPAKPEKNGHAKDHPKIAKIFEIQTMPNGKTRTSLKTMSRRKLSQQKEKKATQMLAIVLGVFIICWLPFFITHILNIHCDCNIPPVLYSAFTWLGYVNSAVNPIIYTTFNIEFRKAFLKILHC
Method in brief: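 cAMP accumulation in DRD2-HEK293 cells measured by HTRF after 1 h detection; compounds added 10 min before NKH477 (200nM […]) forskolin-analogue stimulation, 30 min at room temperature, with Ro20-1724 present at 0.1 mM final.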

[17] = p53 small molecule agonists, cell-based qHTS assay with rat liver microsomes: qHTS cell viability counter screen (AID 1963580); further: nearly all actives have a fitted effect of over 45% in size
Method in brief: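 Cytotoxicity counter screen: intracellular ATP read by CellTiter-Glo luminescence in the p53 reporter wells. HCT-116 p53RE-bla cells were treated for 16 h at 37 C alongside rat liver microsomes and NADPH, each 0.5 mg/mL final.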

[18] = biological target: 5-hydroxytryptamine receptor 2A (Homo sapiens) (UniProt P28223); assay: 5-hydroxytryptamine receptor 2A (HTR2A) small molecule agonists, cell-based qHTS assay (AID 1963587); further: nearly all actives have a fitted effect of over 30% in size
Method in brief: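 Kinetic calcium-flux fluorescence (2 min, 1 sec intervals) after compound addition in agonist mode. HTR2A-CHO cells were cultured 18 h, then dye-loaded 1 h at 37 C.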

[19] = biological target: Beta-2 adrenergic receptor (Homo sapiens) (UniProt P07550); assay: Adrenergic beta2 receptor (ADRB2) small molecule agonists, cell-based qHTS assay (AID 1963593);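 further: CHO cells stably overexpressing human ADRB2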
Method in brief: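 CHO cells stably over-expressing ADRB2 were plated overnight at 37C, then dosed with compounds plus a stimulation mix containing 100uM IBMX and 25uM Ro-20-1724 for 0.5hr at room temperature. cAMP was measured by HTRF competition, 1hr.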

[20] = biological target: D(2) dopamine receptor (Homo sapiens) (UniProt P14416); assay: Dopamine D2 receptor (DRD2) small molecule antagonists, cell-based qHTS assay (AID 1963595; active means well fitted inhibition curve with a large enough effect in the signal ratio in the repeat runs, with a control signal flat; the % refers to the signal ratio)
Method in brief: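 Stable D2 receptor HEK293 line, 24 h after seeding. Compound preincubated 10 min, then quinpirole (12 nM) with forskolin analogue NKH477 (200 nM), 30 min, room temperature. Detection by time-resolved FRET of cAMP.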
On the % scale 0 is the no-effect control and ±100 the full control effect.

CCCCC(CC)COC(=O)/C=C\C(=O)OCC(CC)CCCC (stereo not given)
inactive: Potency [1] | Potency [2] | Potency [3] | Potency [4] | Potency [5] | Potency [6] | Potency [7] | Potency [8] | Potency [9] | Potency [10] | Potency [11] | Potency [12] | Potency [13] | Potency [14] | Potency [15] | Potency [16]

CC1(C)OC(=O)NC1=O
inactive: Potency [1] | Potency [2] | Potency [3] | Potency [4] | Potency [5] | Potency [6] | Potency [17] | Potency [9] | Potency [10] | Potency [18] | Potency [11] | Potency [12] | Potency [13] | Potency [14] | Potency [15] | Potency [19] | Potency [16] | Potency [20]

CCCCCCCCCCC(CO)CCCCCCCC (stereo not given)
inactive: Potency [1] | Potency [2] | Potency [3] | Potency [4] | Potency [5] | Potency [6] | Potency [7] | Potency [8] | Potency [9] | Potency [10] | Potency [18] | Potency [11] | Potency [12] | Potency [13] | Potency [14] | Potency [15] | Potency [16] | Potency [20]

c1ccc(OCCOc2ccccc2)cc1
inactive: Potency [1] | Potency [2] | Potency [3] | Potency [4] | Potency [5] | Potency [6] | Potency [17] | Potency [8] | Potency [9] | Potency [10] | Potency [18] | Potency [11] | Potency [13] | Potency [14] | Potency [15] | Potency [19] | Potency [16] | Potency [20]

CNNCc1ccc(C(=O)NC(C)C)cc1
inactive: Potency [1] | Potency [2] | Potency [3] | Potency [4] | Potency [5] | Potency [6] | Potency [7] | Potency [17] | Potency [8] | Potency [9] | Potency [13] | Potency [15] | Potency [20]

O=S(=O)(O)NC1CCCCC1
inactive: Potency [1] | Potency [2] | Potency [3] | Potency [4] | Potency [7] | Potency [17] | Potency [8] | Potency [10] | Potency [18] | Potency [11] | Potency [12] | Potency [14] | Potency [15] | activation [19] -21.4% [at 19 µM] | Potency [16] | Potency [20]

Oc1ccccc1
inactive: Potency [1] | Potency [2] | Potency [3] | Potency [5] | Potency [6] | Potency [7] | Potency [17] | Potency [8] | Potency [9] | Potency [13] | Potency [14] | Potency [15] | Potency [16] | Potency [20]

CC(COc1ccccc1)N(CCCl)Cc1ccccc1 (stereo not given)
active: Potency [16] 13.2 µM and 7.22 µM
inactive: Potency [1] | Potency [3] | Potency [4] | Potency [5] | Potency [6] | Potency [7] | Potency [17] | Potency [9] | Potency [18] | Potency [11] | Potency [12] | Potency [13] | Potency [14] | Potency [15] | Potency [19] | Potency [20]
